Source: the supplement of paper PMC10849652
Of roughly 7,900 targets only a part is listed; those with a hit were picked by preference. About 0.6% of all pairs of compound and target were hits. Unmarked numbers belong to inactive results.

Chain of UniProt Q8TAP8 (Q8TAP8 whole entry, looked up): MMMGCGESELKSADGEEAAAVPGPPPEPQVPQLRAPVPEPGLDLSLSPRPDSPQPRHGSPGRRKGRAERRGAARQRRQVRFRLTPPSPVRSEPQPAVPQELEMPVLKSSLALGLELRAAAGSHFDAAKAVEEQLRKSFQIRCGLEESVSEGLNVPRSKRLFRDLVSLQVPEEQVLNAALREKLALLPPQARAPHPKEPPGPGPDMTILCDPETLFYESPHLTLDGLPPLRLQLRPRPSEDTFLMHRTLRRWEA
Chain of UniProt Q9Y244 (Q9Y244 whole entry, looked up): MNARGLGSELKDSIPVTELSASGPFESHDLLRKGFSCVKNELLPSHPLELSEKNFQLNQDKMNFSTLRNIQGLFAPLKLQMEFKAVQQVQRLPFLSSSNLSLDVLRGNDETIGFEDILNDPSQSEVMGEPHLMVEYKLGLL
Chain of UniProt Q9Y2Y1 (Q9Y2Y1 whole entry, looked up): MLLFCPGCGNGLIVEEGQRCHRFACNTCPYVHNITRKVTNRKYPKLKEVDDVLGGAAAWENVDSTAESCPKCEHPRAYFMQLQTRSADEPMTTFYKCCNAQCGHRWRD
Chain of UniProt O75400 (O75400 whole entry, looked up): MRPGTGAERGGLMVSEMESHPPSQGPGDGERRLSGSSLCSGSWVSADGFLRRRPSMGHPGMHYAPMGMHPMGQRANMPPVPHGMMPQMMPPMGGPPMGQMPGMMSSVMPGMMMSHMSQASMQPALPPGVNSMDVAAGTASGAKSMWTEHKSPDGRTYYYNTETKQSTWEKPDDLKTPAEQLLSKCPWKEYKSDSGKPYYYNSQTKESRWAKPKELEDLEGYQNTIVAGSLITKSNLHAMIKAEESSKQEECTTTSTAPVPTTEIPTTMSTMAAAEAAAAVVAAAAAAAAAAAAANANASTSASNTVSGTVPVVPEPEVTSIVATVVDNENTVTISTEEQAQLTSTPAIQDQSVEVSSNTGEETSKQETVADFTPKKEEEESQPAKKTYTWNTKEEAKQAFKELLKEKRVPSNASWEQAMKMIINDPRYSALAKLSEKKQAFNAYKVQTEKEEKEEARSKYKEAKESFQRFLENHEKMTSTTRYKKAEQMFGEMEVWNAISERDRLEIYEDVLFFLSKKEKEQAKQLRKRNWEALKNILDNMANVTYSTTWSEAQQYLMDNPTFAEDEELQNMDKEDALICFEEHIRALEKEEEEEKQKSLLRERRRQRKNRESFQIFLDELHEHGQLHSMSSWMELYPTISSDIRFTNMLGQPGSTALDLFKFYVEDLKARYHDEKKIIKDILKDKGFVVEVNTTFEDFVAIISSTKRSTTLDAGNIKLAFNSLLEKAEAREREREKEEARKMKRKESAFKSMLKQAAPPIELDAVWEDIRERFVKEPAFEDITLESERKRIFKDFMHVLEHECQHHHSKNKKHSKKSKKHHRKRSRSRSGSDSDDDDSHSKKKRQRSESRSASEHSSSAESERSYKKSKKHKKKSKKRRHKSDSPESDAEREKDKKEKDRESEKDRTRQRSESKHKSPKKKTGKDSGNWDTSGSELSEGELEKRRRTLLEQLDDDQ
Chain of UniProt P10644 (P10644 whole entry, looked up): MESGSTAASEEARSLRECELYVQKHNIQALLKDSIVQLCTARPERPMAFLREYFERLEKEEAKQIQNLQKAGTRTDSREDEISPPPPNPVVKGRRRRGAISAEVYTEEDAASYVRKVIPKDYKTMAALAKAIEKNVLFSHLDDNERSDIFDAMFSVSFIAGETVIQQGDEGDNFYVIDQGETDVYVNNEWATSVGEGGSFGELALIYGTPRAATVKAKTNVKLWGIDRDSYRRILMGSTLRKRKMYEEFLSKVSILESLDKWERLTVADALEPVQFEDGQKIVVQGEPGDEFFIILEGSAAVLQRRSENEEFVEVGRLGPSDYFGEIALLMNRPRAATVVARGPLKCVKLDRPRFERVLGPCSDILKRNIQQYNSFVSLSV
Chain of UniProt O00408 (O00408 whole entry, looked up): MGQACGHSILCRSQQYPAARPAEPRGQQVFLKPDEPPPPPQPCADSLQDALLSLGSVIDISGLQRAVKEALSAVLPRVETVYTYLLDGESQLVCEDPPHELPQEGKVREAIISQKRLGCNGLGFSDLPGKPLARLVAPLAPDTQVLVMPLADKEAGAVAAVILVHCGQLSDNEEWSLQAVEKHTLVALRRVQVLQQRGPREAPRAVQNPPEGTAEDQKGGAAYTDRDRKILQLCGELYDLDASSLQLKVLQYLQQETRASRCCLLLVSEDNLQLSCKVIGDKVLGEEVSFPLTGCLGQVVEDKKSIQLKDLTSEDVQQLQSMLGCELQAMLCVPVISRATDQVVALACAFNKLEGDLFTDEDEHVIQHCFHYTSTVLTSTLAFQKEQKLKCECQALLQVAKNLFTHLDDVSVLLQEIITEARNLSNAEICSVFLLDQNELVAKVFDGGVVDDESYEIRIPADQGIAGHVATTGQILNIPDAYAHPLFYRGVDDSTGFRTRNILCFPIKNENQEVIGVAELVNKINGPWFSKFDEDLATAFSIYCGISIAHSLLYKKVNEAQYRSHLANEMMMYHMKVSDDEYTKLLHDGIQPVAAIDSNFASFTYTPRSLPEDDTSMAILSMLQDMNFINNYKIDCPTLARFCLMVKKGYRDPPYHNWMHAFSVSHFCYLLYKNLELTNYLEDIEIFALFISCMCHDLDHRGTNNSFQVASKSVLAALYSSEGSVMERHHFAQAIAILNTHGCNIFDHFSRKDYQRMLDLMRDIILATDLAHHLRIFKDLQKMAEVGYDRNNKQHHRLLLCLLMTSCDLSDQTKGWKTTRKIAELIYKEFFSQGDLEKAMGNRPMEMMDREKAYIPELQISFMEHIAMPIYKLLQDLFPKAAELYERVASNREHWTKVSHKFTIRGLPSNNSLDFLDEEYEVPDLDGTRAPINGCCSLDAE
Chain of UniProt Q9BTU6 (Q9BTU6 whole entry, looked up): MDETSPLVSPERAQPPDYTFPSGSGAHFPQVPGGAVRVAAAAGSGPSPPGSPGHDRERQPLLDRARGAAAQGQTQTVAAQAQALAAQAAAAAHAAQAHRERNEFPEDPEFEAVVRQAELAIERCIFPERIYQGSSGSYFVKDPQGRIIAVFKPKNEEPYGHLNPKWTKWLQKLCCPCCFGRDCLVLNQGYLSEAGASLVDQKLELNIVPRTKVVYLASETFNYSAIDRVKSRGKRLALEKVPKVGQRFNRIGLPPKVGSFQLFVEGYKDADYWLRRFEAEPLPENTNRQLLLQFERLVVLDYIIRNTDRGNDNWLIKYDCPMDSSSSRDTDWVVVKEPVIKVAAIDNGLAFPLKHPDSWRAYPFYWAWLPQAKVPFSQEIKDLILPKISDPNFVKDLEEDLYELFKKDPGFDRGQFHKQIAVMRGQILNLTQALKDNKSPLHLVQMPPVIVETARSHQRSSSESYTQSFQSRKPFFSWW
Chain of UniProt P53350 (P53350 whole entry, looked up): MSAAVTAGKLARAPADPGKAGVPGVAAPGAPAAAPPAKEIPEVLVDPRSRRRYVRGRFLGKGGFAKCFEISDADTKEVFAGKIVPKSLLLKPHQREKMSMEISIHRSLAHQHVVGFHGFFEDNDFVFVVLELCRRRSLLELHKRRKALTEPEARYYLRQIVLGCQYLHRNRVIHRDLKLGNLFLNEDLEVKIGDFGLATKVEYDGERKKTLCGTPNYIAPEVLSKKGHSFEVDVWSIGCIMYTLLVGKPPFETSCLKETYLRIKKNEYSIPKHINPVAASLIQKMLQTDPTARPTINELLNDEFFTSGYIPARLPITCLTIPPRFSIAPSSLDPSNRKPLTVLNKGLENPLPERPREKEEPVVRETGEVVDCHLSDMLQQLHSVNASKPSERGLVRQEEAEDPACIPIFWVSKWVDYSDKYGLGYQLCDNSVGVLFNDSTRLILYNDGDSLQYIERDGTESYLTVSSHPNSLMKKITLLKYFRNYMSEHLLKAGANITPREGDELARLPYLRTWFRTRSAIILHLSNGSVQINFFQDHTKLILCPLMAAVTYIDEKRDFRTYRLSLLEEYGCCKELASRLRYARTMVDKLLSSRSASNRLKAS
Chain of UniProt P62136 (P62136 whole entry, looked up): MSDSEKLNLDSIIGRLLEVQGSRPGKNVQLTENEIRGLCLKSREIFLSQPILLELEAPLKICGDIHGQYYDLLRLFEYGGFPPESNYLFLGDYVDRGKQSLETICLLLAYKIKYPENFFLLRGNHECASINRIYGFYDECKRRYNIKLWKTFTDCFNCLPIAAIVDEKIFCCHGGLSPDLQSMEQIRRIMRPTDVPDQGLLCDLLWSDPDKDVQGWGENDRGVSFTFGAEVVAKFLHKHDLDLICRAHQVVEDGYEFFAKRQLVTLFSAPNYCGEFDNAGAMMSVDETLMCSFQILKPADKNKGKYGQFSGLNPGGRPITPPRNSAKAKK
Chain of UniProt O43741 (O43741 whole entry, looked up): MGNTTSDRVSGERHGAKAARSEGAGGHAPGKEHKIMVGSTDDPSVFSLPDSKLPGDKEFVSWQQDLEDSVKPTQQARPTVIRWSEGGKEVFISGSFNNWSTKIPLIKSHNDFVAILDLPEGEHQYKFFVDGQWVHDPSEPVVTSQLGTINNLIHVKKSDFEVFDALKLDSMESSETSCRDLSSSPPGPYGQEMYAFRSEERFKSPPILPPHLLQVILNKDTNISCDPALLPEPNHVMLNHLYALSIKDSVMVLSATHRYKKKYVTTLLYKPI
Chain of UniProt Q92968 (Q92968 whole entry, looked up): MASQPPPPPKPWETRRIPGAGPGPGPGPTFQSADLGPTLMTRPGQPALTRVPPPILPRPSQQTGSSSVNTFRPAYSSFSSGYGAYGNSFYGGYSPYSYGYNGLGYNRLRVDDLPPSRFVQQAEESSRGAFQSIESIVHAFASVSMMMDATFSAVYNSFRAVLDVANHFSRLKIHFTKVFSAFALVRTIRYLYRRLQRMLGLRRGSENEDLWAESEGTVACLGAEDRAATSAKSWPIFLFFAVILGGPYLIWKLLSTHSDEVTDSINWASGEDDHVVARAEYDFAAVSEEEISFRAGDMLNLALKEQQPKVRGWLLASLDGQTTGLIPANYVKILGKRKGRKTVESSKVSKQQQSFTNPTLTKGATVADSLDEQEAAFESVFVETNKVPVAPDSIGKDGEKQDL

These targets were tested with c1cc(OCCN2CCCCC2)cc(-c2n[nH]c3ccc(-c4nnc[nH]4)cc23)c1 (assay: log2 fold change, soluble protein after heating vs DMSO (PISA); higher = thermal stabilisation; K562 cells, 10 uM, 30 min; active = over 0.2 and 3.5 SD of the protein, either way, in both replicates (recomputed)).
Outline: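 For each measurement, 10 μM compound was applied for 30 min to K562 cells at 2×10^6 cells/mL. Aliquots were heated for 3 min across 48°C-58°C, pooled, and extracted in PBS with 0.5% NP-40 at 4°C; the supernatant after 21,000xg for 90 min was soluble protein. This was quantified by TMTpro 16plex LC-MS/MS with channel sums equalised, and thermal stability was reported relative to control samples from duplicates, on a log2 fold-change scale.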
With PDE2A (UniProt O00408) the log2 fold change was 0.018.
Target PSMC5 (UniProt P62195) has a log2 fold change of -0.075.
POMP (UniProt Q9Y244) was tested, and the log2 fold change was -0.01.
For PELO (UniProt Q9BRX2), the log2 fold change was -0.057.
POLR2A (UniProt P24928) showed a log2 fold change of -0.05.
Target PHAX (UniProt Q9H814) has a log2 fold change of -0.029.
Work on PRPF31 (UniProt Q8WWY3) yielded a log2 fold change of -0.038.
Work on PKM isoform 2 (UniProt P14618) yielded a log2 fold change of -0.093.
For PSMD11 (UniProt O00231), the log2 fold change was -0.092.
PURA (UniProt Q00577) gave a log2 fold change of -0.114.
PPIL4 (UniProt Q8WUA2) gave a log2 fold change of -0.1.
POLR2K (UniProt P53803) was tested, and the log2 fold change was -0.474 (active).
With PIK3C3 (UniProt Q8NEB9) the log2 fold change was -0.041.
Work on PRIM2 (UniProt P49643) yielded a log2 fold change of -0.018.
PARG (UniProt Q86W56) gave a log2 fold change of -0.091.
Target PTP4A1 (UniProt Q93096) has a log2 fold change of 0.059.
PPP1R14A (UniProt Q96A00) showed a log2 fold change of 0.018.
For POLR3K (UniProt Q9Y2Y1), the log2 fold change was 0.025.
PARL (UniProt Q9H300) gave a log2 fold change of -0.017.
QRSL1 (UniProt Q9H0R6) gave a log2 fold change of -0.036.
Target PRPF40A (UniProt O75400) has a log2 fold change of -0.067.
Work on PLA2G15 (UniProt Q8NCC3) yielded a log2 fold change of -0.008.
In the case of PATL1 (UniProt Q86TB9), the log2 fold change is reported as -0.093.
For PDCD6IP (UniProt Q8WUM4), the log2 fold change was 0.
Work on PRKACA (UniProt P17612) yielded a log2 fold change of -0.067.
PEX13 (UniProt Q92968) showed a log2 fold change of -0.015.
PPP1R35 (UniProt Q8TAP8) showed a log2 fold change of -0.001.
Work on PIGT (UniProt Q969N2) yielded a log2 fold change of -0.089.
In the case of PDS5B (UniProt Q9NTI5), the log2 fold change is reported as 0.03.
With PRKAR1A (UniProt P10644) the log2 fold change was -0.04.
PGM3 isoform 4 (UniProt O95394) gave a log2 fold change of -0.024.
PLK1 (UniProt P53350) showed a log2 fold change of -0.103.
Work on PI4K2A (UniProt Q9BTU6) yielded a log2 fold change of 0.003.
For PLSCR1 (UniProt O15162), the log2 fold change was -0.096.
With POLD3 (UniProt Q15054) the log2 fold change was 0.109.
PPP1CA (UniProt P62136) gave a log2 fold change of -0.045.
In the case of PRKAB2 (UniProt O43741), the log2 fold change is reported as -0.47.
